A short description of this assay: sensitizers of A549 cells to miR-34 induction, primary screen, imaging, A549 dox-inducible miR-34, nuclei and caspase counts (AID 1347080). Also: test concentration not given here. Conditions: A549 miR-34 inducible, Hoechst nuclei count, 48 h.
The mark [1] stands for this setting: stronger effect = lower value, cell number ratio, induced over uninduced.
Setting [2] is: measured here: relative caspase fold change +Dox/-Dox.
The mark [3] stands for this setting: measured here: total cells with miR-34 induction, stronger effect = lower value.
Setting [4] is: measured here: total cells without miR-34 induction.

Active and inactive are the calls of the source.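 The calls were made as follows: active = compounds whose cell count with miR-34 switched on is under 0.7 times the count with it off; inactive = the rest.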

Turning to `CCCCCCCC/C=C\CCCCCC(=O)O`, the fold change is 0.938 (inactive) under setting [1] and 0.407 under setting [2]. Moreover, the cell count amounted to 5490 under setting [3] and 5860 under setting [4].

For `CC(C)CCC[C@@H](C)[C@H]1CC[C@H]2[C@@H]3CC(=O)[C@@]4(O)C[C@@H](O)CC[C@]4(C)[C@H]3CC[C@]12C`, the fold change was 0.89 (inactive) under setting [1] and 2.89 under setting [2]. Besides, the cell count under setting [3] worked out at 5340 and the cell count under setting [4] turned out to be 6000.

As for `CCCCC/C=C\C/C=C\C/C=C\C/C=C\CCCC(=O)Oc1ccc2ccc(=O)oc2c1`, the fold change by setting is: under setting [1], 0.939 (inactive); under setting [2], 0.946. The cell count is, setting by setting: under setting [3], 5890; under setting [4], 6270.

On to `CCCCC[C@H](O)/C=C/[C@@H]1[C@H]2CC(CCCCC(=O)O)O[C@H]2C[C@H]1O` (stereo not given in full), for which the fold change is 0.937 (inactive) under setting [1] and 1.39 under setting [2]. Moreover, the cell count runs as follows: under setting [3], 6700; under setting [4], 7150.

`CCCCC[C@@](C)(O)/C=C/[C@@H]1[C@@H](C/C=C\CCCC(=O)OC)[C@@H](O)C[C@H]1O`: the fold change is 0.949 (inactive) under setting [1] and 1.07 under setting [2]. Also, the cell count runs as follows: under setting [3], 5940; under setting [4], 6260.

These data come from PubChem BioAssay.
